Experimental findings from PubChem BioAssay (NCI) are described below.

The structures appear in SMILES notation. Values joined by “and” are separate entries in the source; they are usually repeats but may differ in a detail not shown here. Equal values may be shown once. This is part of a sample that, as a whole, favours compounds with a hit. Of some 83,000 tested, about 20% had one in any assay.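 Cell lines were cultured in 96-well plates, exposed to a single compound concentration, and assessed for percent growth 48 hours later.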 Active and inactive are the calls of the source. The calls were made as follows: active = growth percent below 10; inactive = the rest.

This test deals with MDA-MB-468 breast. As to the kind of experiment: NCI-60 one-dose screen, 48 h (100 = growth as untreated, 0 = no growth, -100 = all killed). The conditions noted are these: 10 µM unless noted.
In the case of `CC(C)Sc1nc(Nc2ccc(S(N)(=O)=O)cc2)c(C#N)c(-c2ccc(F)cc2)n1`, the growth is 92.7% (inactive). Consider `Cn1cc(-c2csc(-c3c[nH]c4ccc(Br)cc34)n2)c2cnccc21`, for which the growth is -70.5% (active). With `C=C(C)[C@@H]1CC[C@]2(C(=O)NCCCN(CCC#N)CCC#N)CC[C@]3(C)[C@H](CC[C@@H]4[C@@]5(C)CCC(=O)C(C)(C)[C@@H]5CC[C@]43C)[C@@H]12`, the growth is 116% (inactive) and 90.6% (inactive). In the case of `Cn1cnc2nc(Cl)nc(Cl)c21` it was 21.7% (inactive).
